The subject of one assay is CRL-7250. Put plainly: Cytotoxic Profiling of Annotated Libraries Using Quantitative High-Throughput Screening (AID 1296008). Also: potency is read from the fitted curve at half-maximal effect. As to max response: % is scaled to controls: 0 for no effect and ±100 for the full control effect. As to conditions: Five cell lines viability, CellTiter-Glo ATP luminescence, 48-72 h; max response: hits give low values. Put shortly: (§1)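 Cytotoxicity was measured as CellTiter-Glo ATP luminescence, read after 10 min at room temperature. Compound treatment of the cells lasted 48 or 72 hr at 37 degrees Celsius in a qHTS format.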
For orientation: Cellular ATP, detected with luciferase, serves as a proxy for viable cell number.

In a further assay the test system is HEK293. The assay is described as above. Particulars: Five cell lines viability, CellTiter-Glo ATP luminescence, 48-72 h; max response: hits give low values. Put shortly: as §1
The test system of another assay is HaCat. The description is as above. As to conditions: Five cell lines viability, CellTiter-Glo ATP luminescence, 48-72 h; max response: hits give low values. Put shortly: as §1
The next assay deals with KB-3-1. The description is as above. As to conditions: Five cell lines viability, CellTiter-Glo ATP luminescence, 48-72 h; max response: hits give low values. Put shortly: as §1
A further assay relates to NIH3T3. Described as above. As to conditions: Five cell lines viability, CellTiter-Glo ATP luminescence, 48-72 h; max response: hits give low values. The method, boiled down: as §1
In a further assay the test system is SC27B. Put plainly: qHTS profiling for inhibitors of Plasmodium falciparum proliferation (AID 504749).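 Also: 0% = DMSO vehicle and full inhibition = artemisinin control.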 As to conditions: P. falciparum in erythrocytes, SYBR Green DNA, 72 h; series mostly up to 28.7 µM. Put shortly:
(§2)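 Infected RBCs, 0.3% parasitemia/2.5% Hct final; cpd 72 h, 37 C, 5% CO2; lysis buffer with saponin/triton/SYBR Green I, o/n RT dark; FI 485/535; norm. to artemisinin (0.29 uM) and DMSO.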
(In qHTS, concentration-response curves come from the screen itself.)

In a further assay the test system is TAB109. The description is as above. As to conditions: P. falciparum in erythrocytes, SYBR Green DNA, 72 h; series mostly up to 28.7 µM. The method, boiled down: as §2
In another assay the test system is TAB113. The description is as above. Particulars: P. falciparum in erythrocytes, SYBR Green DNA, 72 h; series mostly up to 28.7 µM. The method, boiled down: as §2
The next assay has as its system TAB165. Described as above. Particulars: P. falciparum in erythrocytes, SYBR Green DNA, 72 h; series mostly up to 28.7 µM. Put shortly:
as §2

A further assay has as its system W2. Described as above. As to conditions: P. falciparum in erythrocytes, SYBR Green DNA, 72 h; series mostly up to 28.7 µM. The method, boiled down:
as §2

“And” between values parts separate entries of the source, which are not always exact repeats. Identical values can stand only once. Inconclusive results are not listed. Unmarked numbers belong to inactive results. The source made the active and inactive calls. Calls follow the shape of the dose curve; as a rule, active = well fitted inhibition curve with a large enough effect; inconclusive = small, poorly fitted or top-dose-only effect; inactive = flat fitted curve, though single readings scatter. Where a SMILES comes first, the peptide text is derived from it. Bridges are numbered along the chain shown (N, C = ends). [ ]: non-standard residue; d: D form. The star is where a group is joined. Dab(CH2SO3H) = N[C@@H](CCNCS(=O)(=O)O)C(=O)O; X3 = CC[C@@H](C)CCCCC(=O)*; Dab = NCC[C@H](N)C(=O)O
Also: nearly all actives have a fitted effect of over 60% in size.

With `CC(=O)N1CCN(NC(=O)c2ccc(F)cc2)CC1`, the max response in the assay with CRL-7250 is -0.968%; with KB-3-1 it was 8.34%; in the assay with NIH3T3 it was -3.31%. Besides, the call in the assay on HEK293 and with HaCat was inactive.
Consider `COc1ccc2c3c1O[C@H]1C[C@@H](O)C=C[C@@]31CCN(C)C2`, for which the Potency result in the assay with SC27B, in the assay on TAB109, in the assay with TAB113, in the assay on TAB165 and in the assay on W2 was “inactive” throughout. Further, the outcome in the assay on CRL-7250, with HEK293, in the assay on HaCat and in the assay on KB-3-1 was inactive. Also, the max response in the assay on NIH3T3 was -4.93%.
For `CC(C)(O)c1ccc2c(c1)C(=O)CC1[C@](C)(CO)CCC[C@]21C` (some centres undefined), the max response was -1.72% in the assay with CRL-7250, -6.05% in the assay with KB-3-1 and -3.87% in the assay on NIH3T3. Also, the call in the assay with HEK293 and with HaCat was inactive.
Consider `C/C=C(\C)C(=O)O[C@@H](C)[C@H]1CC[C@]2(O)C3CCC4C[C@@H](OC5CC(OC)C(OC6CC(OC)C(OC7CC(OC)C(OC8OC(C)C(OC9OC(CO)C(O)C(O)C9O)C(OC)C8O)C(C)O7)C(C)O6)C(C)O5)CC[C@]4(C)C3[C@H](O)[C@@H](O)[C@]12C` (some centres undefined), for which, in the assay on CRL-7250, the max response is -8.84%. In addition, the compound was classed as inactive with HEK293, with HaCat, with KB-3-1 and in the assay on NIH3T3.
In the case of `Cc1c(CN(C)C(=O)/C=C/c2cnc3c(c2)CCC(=O)N3)oc2ccccc12`, the outcome in the assay with CRL-7250 and with HEK293 was inactive. The max response with HaCat was 1.29%; in the assay on KB-3-1, 9.61%; with NIH3T3 it was -2.06%.
Turning to `OC[C@H]1O[C@@H](n2cnc3c2NC=NC[C@H]3O)C[C@@H]1O`, the max response in the assay on CRL-7250 was 4.05%; with KB-3-1 it was -3.14% and 0.256%; in the assay with NIH3T3 it was -9.01%. For the same compound, the compound was classed as inactive in the assay on HEK293.
Turning to `COc1cc(/C=C/C(=O)OC2CC(C)=C(C(=O)O)/C2=C/CO[C@@H]2O[C@H](CO)[C@@H](O)[C@H](O)[C@H]2O)ccc1O` (some centres undefined), in the assay on CRL-7250, the max response is 4.12%. For the same compound, the compound was called inactive in the assay on HEK293, with HaCat, in the assay on KB-3-1 and with NIH3T3.
As for `N#Cc1ccc2[nH]c(O)c(-c3ccc(CN4CCOCC4)cn3)c2c1`, the max response in the assay with HEK293 was -0.745%; in the assay on HaCat, -0.0847%; in the assay with NIH3T3, -16.6%. The compound was called inactive with HEK293 and with NIH3T3.
In the case of `COc1ccc(C[C@H](N)C(=O)N[C@H]2[C@@H](O)[C@H](n3cnc4c(N(C)C)ncnc43)O[C@@H]2CO)cc1`, the Potency with CRL-7250 was 0.92 µM (active); in the assay with HaCat it was 1.3 µM (active); in the assay on KB-3-1 it was 5.17 µM (active) and 517 nM (active); in the assay on NIH3T3, 2.31 µM (active).
Turning to `COc1c(C)c2c(c(O)c1C/C=C(\C)CC/C=C(\C)CCC(=O)O)C(=O)OC2`, the max response in the assay with CRL-7250 was -4.04%; in the assay with NIH3T3, 0.0064%. The call in the assay with HEK293, with HaCat and in the assay on KB-3-1 was inactive.
With `Cc1cc(N2CCCCC2)nc2ccccc12`, the figures for the max response with CRL-7250 and in the assay with HaCat were -12.2% and -14.3%, respectively. In addition, the call in the assay with HEK293, in the assay on KB-3-1 and in the assay with NIH3T3 was inactive.
`Cc1nn(C)c(COc2ccc(N3CCN(S(=O)(=O)N(C)C)CC3)cc2)c1-c1cccc2c(CCCOc3cccc4ccccc34)c(C(=O)O)n(CCN3CCOCC3)c12`: the max response was -5.39% and -9.48% in the assay with CRL-7250; 3.5% in the assay on KB-3-1; -0.0408% in the assay with NIH3T3. Also, the compound was called inactive in the assay on HEK293 and in the assay on HaCat.
For `COC(=O)C1=COC(OC2OC(CO)C(O)C(O)C2O)C2C1CC(OC(=O)C(O)CC(=O)O)C2C` (centres undefined), the max response in the assay on CRL-7250 is -2.72%. The call in the assay with HEK293, with HaCat, in the assay with KB-3-1 and in the assay with NIH3T3 was inactive.
On to `C=C1CC[C@H]2[C@@](C)(CCC[C@@]2(C)C(=O)O)[C@@H]1CCC(C)CCO` (some centres undefined), for which the max response with CRL-7250 was -8.65%; in the assay on HaCat it was 1.39%; with KB-3-1 it was 2.57%; with NIH3T3, 3.89%. The compound was called inactive with HEK293.
With `CCC1CC2C(C)=CC3CCCCC3C2(C)C2(OC(=O)C(C)(O)OC2=O)O1` (centres undefined), the values for the max response in the assay with CRL-7250 and with NIH3T3 were 0.081% and 1.16%, respectively. The result in the assay on HEK293, in the assay on HaCat and in the assay with KB-3-1 was inactive.
Consider `COCCCNCC1COc2ccccc2O1` (centres undefined), for which the results for the max response in the assay on CRL-7250, with KB-3-1 and in the assay with NIH3T3 were 1.45%, 6.68% and 4.14%, respectively. The result in the assay on HEK293 and in the assay with HaCat was inactive.
In the case of `CNc1nc(Nc2cnn([C@H]3CCN(C4COC4)C[C@@H]3F)c2Cl)ncc1C(F)(F)F`, the max response in the assay with CRL-7250 is -6.85% and -3.81%; with NIH3T3, -26.9%. Moreover, the Potency in the assay with HEK293 is 23.1 µM (active) and 9.33 µM (active). Also, the outcome with HaCat was inactive.
Turning to `C=C1CC2[C@]3(C)C(=C(O)C(=O)[C@@]2(C)[C@]2(C(=O)OC)C(=O)C(C)OC(=O)[C@@]12C)C(C)(C)C(=O)CC3O` (some centres undefined), the max response with CRL-7250 is -4.87%; with NIH3T3, 0.571%. Also, the result with HEK293, with HaCat and in the assay on KB-3-1 was inactive.
Take `NCc1ccccc1CC(=O)N[C@@H]1C(=O)N2C(C(=O)O)=C(CSc3nnnn3CC(=O)O)CS[C@H]12`: the max response in the assay on KB-3-1 was -8.7%.
On the same count and under the same terms, in the case of `CC[C@@H](C)CCCCC(=O)N[C@@H](CCNCS(=O)(=O)O)C(=O)N[C@H](C(=O)N[C@@H](CCNCS(=O)(=O)O)C(=O)N[C@H]1CCNC(=O)[C@H]([C@@H](C)O)NC(=O)[C@H](CCNCS(=O)(=O)O)NC(=O)[C@H](CCNCS(=O)(=O)O)NC(=O)[C@H](CC(C)C)NC(=O)[C@@H](CC(C)C)NC(=O)[C@H](CCNCS(=O)(=O)O)NC1=O)[C@@H](C)O` (X3-[Dab(CH2SO3H)]T[Dab(CH2SO3H)][Dab][Dab(CH2SO3H)][dL]L[Dab(CH2SO3H)][Dab(CH2SO3H)]T; lactam 4-C) it was 9.65%.

(Values after PubChem BioAssay (NCATS).)
